Data taken from the supplement of paper PMC11732987, “Enantioselective OTUD7B fragment discovery through chemoproteomics screening and high-throughput optimisation” (Communications Chemistry, 2025).

What was measured:
Assay in all cases: log2 ratio of Biotin-Ahx-Ub-VS probe labelling (fragment/DMSO); higher = less target engagement (more negative = stronger competition), active = hit call of the paper (q ≤ 0.05, log2 ratio ≤ -1)
Conditions in all cases: compound concentration: 200 uM; treatment time: 3 h
[1] = target: T1, ALG13 (UniProt Q9NP73)
T1 sequence (whole entry): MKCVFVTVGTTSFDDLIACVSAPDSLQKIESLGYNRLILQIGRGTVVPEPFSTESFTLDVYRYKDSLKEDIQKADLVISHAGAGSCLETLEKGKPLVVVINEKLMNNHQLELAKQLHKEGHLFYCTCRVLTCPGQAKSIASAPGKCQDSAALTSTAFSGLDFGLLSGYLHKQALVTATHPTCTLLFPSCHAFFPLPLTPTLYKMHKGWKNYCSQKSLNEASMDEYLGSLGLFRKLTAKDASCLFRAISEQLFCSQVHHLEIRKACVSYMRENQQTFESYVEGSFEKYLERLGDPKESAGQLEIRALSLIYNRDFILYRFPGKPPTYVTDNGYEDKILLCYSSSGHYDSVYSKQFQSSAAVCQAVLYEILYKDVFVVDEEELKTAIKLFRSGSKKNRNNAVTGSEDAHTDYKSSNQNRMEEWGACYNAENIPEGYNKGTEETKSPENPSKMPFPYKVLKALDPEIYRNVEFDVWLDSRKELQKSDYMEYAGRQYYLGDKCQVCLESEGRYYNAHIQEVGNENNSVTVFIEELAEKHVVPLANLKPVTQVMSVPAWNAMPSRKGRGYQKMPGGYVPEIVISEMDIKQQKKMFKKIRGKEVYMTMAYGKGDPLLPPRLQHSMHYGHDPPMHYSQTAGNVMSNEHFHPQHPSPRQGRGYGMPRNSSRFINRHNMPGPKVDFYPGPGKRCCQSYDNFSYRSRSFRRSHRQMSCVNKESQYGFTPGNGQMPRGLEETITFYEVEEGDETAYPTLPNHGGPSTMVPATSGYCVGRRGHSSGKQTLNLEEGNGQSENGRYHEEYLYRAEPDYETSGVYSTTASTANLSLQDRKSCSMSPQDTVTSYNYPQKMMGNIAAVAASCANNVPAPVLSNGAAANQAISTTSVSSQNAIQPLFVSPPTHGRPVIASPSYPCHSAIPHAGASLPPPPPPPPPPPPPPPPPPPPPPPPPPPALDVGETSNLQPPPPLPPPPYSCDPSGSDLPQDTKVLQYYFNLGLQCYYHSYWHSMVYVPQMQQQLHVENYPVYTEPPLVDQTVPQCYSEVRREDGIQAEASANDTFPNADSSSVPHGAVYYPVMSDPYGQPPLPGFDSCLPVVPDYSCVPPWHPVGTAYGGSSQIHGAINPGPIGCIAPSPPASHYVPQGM
How it was run: (§1)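 HEK293T lysate (495 µg per sample, in Tris/CHAPS/IGEPAL buffer with protease inhibitors) was exposed in triplicate for 3 h to fragment at 200 µM or to vehicle, then to Biotin-Ahx-Ub-VS at 0.5 µM final for 1 h. Labelled DUBs were enriched on NeutrAvidin, digested with LysC and trypsin, and analysed by diaPASEF LC-MS/MS. Spectronaut label-free quantities were normalised to the global median, and values are average log2 ratios of fragment over vehicle from an unpaired t-test. Only proteins with ≥2 unique peptides were used.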

[2] = target: ATXN3 (UniProt P54252)
How it was run: as §1

[3] = target: T2, BAP1 (UniProt Q92560)
T2 sequence (whole entry): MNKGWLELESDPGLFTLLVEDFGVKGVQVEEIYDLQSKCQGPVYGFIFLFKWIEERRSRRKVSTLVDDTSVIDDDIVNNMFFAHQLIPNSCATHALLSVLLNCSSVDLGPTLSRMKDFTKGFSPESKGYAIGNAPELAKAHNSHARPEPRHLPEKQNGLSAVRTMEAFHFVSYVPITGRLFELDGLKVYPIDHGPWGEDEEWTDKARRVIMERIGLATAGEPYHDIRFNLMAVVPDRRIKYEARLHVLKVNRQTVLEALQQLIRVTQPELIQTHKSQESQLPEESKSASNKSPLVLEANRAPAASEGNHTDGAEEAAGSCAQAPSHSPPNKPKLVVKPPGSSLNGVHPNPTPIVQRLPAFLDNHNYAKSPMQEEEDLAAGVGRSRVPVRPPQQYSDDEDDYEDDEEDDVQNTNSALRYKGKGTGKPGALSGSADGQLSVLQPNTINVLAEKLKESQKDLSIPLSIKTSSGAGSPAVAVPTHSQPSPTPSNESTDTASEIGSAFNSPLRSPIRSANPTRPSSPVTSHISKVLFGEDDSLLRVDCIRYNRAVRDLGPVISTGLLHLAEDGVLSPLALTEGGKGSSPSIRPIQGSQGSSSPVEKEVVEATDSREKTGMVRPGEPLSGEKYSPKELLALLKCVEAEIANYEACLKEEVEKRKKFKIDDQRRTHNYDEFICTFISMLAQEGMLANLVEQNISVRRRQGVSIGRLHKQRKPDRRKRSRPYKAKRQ
How it was run: as §1

[4] = target: EIF3F (UniProt O00303)
How it was run: as §1

[5] = target: EIF3H (UniProt O15372)
How it was run: as §1

[6] = target: T3, FAM105A (UniProt Q9NUU6)
T3 sequence (whole entry): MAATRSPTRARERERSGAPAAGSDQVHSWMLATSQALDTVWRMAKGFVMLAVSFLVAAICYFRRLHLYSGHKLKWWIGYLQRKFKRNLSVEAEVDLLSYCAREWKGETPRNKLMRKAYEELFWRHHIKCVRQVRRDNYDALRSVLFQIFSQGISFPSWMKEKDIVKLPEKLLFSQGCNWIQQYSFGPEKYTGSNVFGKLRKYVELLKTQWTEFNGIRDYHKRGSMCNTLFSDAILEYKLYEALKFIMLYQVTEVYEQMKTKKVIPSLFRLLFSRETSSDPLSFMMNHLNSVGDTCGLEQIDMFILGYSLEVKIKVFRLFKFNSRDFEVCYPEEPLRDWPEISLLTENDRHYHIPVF
How it was run: as §1

[7] = target: OTUB1 (UniProt Q96FW1)
How it was run: as §1

[8] = target: T4, OTUD4 (UniProt Q01804)
T4 sequence (whole entry): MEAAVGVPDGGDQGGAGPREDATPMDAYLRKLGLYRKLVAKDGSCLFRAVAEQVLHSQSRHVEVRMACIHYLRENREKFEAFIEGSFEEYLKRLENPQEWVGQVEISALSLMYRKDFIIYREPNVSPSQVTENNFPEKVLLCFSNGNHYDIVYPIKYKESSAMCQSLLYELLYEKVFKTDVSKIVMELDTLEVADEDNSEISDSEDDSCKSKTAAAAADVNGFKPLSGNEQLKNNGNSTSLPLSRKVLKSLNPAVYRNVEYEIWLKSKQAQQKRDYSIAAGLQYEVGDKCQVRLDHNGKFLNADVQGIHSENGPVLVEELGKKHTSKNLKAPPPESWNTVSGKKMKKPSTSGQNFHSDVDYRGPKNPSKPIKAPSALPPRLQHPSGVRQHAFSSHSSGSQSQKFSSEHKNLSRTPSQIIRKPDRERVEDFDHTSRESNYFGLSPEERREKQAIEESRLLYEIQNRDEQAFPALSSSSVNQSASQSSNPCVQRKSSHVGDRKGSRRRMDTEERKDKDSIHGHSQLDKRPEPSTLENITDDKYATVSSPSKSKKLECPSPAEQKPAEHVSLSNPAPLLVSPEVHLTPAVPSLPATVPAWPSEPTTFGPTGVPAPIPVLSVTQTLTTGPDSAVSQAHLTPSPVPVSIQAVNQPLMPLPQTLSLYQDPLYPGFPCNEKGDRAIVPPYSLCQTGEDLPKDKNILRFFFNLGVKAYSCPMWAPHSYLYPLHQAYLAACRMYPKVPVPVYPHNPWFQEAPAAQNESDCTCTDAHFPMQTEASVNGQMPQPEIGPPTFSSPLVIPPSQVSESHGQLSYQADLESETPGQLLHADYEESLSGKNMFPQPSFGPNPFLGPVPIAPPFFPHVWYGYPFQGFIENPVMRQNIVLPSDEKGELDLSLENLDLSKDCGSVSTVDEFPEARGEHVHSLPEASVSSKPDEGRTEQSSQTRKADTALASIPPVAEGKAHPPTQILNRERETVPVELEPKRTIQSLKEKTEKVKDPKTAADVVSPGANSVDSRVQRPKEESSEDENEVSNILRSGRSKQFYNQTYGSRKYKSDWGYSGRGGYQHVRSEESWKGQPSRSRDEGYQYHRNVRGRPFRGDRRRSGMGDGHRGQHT
How it was run: as §1

[9] = target: T5, OTUD5 (UniProt Q96G74)
T5 sequence (whole entry): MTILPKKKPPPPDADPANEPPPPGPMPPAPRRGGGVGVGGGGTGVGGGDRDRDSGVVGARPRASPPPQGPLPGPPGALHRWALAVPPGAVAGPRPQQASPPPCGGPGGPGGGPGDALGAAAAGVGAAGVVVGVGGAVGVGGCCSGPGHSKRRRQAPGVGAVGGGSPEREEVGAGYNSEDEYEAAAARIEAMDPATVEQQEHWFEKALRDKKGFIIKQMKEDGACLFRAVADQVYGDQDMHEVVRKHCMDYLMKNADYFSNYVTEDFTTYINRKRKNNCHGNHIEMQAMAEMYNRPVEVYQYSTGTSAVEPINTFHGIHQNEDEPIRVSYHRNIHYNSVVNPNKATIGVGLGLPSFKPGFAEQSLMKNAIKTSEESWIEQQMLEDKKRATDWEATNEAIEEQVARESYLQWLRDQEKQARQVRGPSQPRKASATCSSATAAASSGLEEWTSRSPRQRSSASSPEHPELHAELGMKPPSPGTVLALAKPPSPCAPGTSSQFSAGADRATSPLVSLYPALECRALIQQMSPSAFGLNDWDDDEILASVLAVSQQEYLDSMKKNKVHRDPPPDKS
How it was run: as §1

Measured: log2 ratio of Biotin-Ahx-Ub-VS probe labelling

Sequence of EIF3F (O00303 whole entry): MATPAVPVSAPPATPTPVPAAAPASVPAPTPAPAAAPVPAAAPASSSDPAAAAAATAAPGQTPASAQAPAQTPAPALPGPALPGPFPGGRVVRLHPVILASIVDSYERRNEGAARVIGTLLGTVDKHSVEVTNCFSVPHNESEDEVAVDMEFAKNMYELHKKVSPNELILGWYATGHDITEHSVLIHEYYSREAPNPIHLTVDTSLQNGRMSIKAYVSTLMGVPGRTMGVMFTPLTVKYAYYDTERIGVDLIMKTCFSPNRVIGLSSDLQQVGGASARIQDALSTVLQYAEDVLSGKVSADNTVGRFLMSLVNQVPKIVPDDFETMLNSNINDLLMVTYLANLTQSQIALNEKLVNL
Sequence of EIF3H (O15372 whole entry): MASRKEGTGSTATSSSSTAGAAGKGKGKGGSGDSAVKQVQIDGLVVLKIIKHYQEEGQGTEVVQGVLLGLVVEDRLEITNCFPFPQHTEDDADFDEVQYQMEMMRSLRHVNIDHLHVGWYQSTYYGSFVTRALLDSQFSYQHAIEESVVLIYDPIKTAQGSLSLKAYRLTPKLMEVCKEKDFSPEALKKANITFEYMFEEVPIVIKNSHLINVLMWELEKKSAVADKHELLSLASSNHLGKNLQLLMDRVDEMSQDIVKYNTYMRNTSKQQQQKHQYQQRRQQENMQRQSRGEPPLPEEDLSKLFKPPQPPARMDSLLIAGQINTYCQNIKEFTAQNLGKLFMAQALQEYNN
Sequence of ATXN3 (P54252 whole entry): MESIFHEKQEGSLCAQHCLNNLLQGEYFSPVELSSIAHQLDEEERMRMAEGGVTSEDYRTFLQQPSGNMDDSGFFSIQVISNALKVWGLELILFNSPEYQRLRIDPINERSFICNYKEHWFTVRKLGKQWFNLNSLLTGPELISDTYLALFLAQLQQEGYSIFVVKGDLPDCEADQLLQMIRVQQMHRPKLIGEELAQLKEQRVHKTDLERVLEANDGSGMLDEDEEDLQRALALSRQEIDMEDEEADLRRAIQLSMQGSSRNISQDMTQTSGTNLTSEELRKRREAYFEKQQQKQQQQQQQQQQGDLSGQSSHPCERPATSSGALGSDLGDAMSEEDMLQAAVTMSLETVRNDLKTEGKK
Sequence of OTUB1 (Q96FW1 whole entry): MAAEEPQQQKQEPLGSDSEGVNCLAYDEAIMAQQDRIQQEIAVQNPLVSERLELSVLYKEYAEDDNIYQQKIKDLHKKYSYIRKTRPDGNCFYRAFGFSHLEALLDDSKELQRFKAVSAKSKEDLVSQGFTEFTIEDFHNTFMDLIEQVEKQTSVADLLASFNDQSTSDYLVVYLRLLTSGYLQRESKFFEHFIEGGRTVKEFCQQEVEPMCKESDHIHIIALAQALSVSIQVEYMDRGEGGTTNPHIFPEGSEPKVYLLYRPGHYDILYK

NC(=O)C1CCCCN1C(=O)CCl (centres undefined)
inactive: [1] 0.0736 | [2] -0.889 | [3] -0.748 | [4] 0.103 | [5] 0.0122 | [6] -0.18 | [7] -0.182 | [8] -0.464 | [9] -0.638
